# Measured values reported in the supplement of paper PMC8728848.
# Only a selection was taken, and the strongest signals are over-represented in it overall.
# B1: RBMC2 (Vibrio cholerae) (protein)
# chain: KISVRSGFAIDAIGASASTLVGGTGGNLNAAVNVKDIKAIDLTWGKYYWGGYHLLALDFRMSNGSVISMGSKNYAYSKQTERFTVPAGSRIKGIKAWTAGWLLDGVQFELA
# How the values were obtained:
# Assay in all cases: glycan array binding signal (z-score within array); higher = stronger binding
# Settings in all cases: glycan notation: IUPAC condensed, linker removed
# [1] = molecular target: Gal3S(b1-4)[Fuc(a1-3)]Glc6S
# Procedure, shortened: (§1)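 The binding signal is a Z-score computed within each array and averaged over linkers. Arrays of the same protein sequence at different concentrations or buffers were also averaged together. Data originate from 3228 arrays in the Consortium for Functional Glycomics database, kept only where the protein sequence was available.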
# Gal6S(b1-3)GlcNAc = molecular target: Gal6S(b1-3)GlcNAc
# Procedure, shortened: as §1
# [2] = molecular target: GalNAc(b1-4)GlcNAc(b1-2)Man(a1-3)[GalNAc(b1-4)GlcNAc(b1-2)Man(a1-6)]Man(b1-4)GlcNAc(b1-4)GlcNAc
# Procedure, shortened: as §1
# [3] = molecular target: GlcNAc(a1-4)Gal(b1-4)GlcNAc(b1-3)Gal(b1-4)GlcNAc
# Procedure, shortened: as §1
# [4] = molecular target: GlcNAc(b1-2)Man(a1-3)[GlcNAc(b1-2)Man(a1-6)]Man(b1-4)GlcNAc(b1-4)GlcNAc
# Procedure, shortened: as §1
# [5] = molecular target: GlcNAc(b1-2)[GlcNAc(b1-6)]Man(a1-6)[GlcNAc(b1-2)Man(a1-3)]Man(b1-4)GlcNAc(b1-4)GlcNAc
# Procedure, shortened: as §1
# [6] = molecular target: GlcNAc(b1-2)[GlcNAc(b1-6)]Man(a1-6)[GlcNAc(b1-2)Man(a1-3)]Man(b1-4)GlcNAc(b1-4)[Fuc(a1-6)]GlcNAc
# Procedure, shortened: as §1
# [7] = molecular target: GlcNAc(b1-3)Gal(b1-4)GlcNAc(b1-2)Man(a1-3)[GlcNAc(b1-3)Gal(b1-4)GlcNAc(b1-2)Man(a1-6)]Man(b1-4)GlcNAc(b1-4)[Fuc(a1-6)]GlcNAc
# Procedure, shortened: as §1
# [8] = molecular target: GlcNAc(b1-3)Gal(b1-4)GlcNAc(b1-3)Gal(b1-4)GlcNAc(b1-3)Gal(b1-4)GlcNAc(b1-3)Gal(b1-4)GlcNAc(b1-2)Man(a1-3)[GlcNAc(b1-3)Gal(b1-4)GlcNAc(b1-3)Gal(b1-4)GlcNAc(b1-3)Gal(b1-4)GlcNAc(b1-3)Gal(b1-4)GlcNAc(b1-2)Man(a1-6)]Man(b1-4)GlcNAc(b1-4)[Fuc(a1-6)]GlcNAc
# Procedure, shortened: as §1
# [9] = molecular target: GlcNAc(b1-3)Gal(b1-4)GlcNAc(b1-3)[GlcNAc(b1-3)Gal(b1-4)GlcNAc(b1-3)]GalNAc
# Procedure, shortened: as §1
# GlcNAc(b1-6)GalNAc = molecular target: GlcNAc(b1-6)GalNAc
# Procedure, shortened: as §1
# [10] = molecular target: Man(a1-2)Man(a1-3)[Man(a1-2)Man(a1-6)]Man
# Procedure, shortened: as §1
# [11] = molecular target: Man(a1-3)[Man(a1-6)]Man(b1-4)GlcNAc(b1-4)GlcNAc
# Procedure, shortened: as §1
# [12] = molecular target: Neu5Ac(a2-3)Gal(b1-3)GlcNAc(b1-2)Man(a1-3)[Neu5Ac(a2-3)Gal(b1-3)GlcNAc(b1-2)Man(a1-6)]Man(b1-4)GlcNAc(b1-4)GlcNAc
# Procedure, shortened: as §1
# [13] = molecular target: Neu5Ac(a2-3)Gal(b1-3)[GlcNAc(b1-6)]GalNAc
# Procedure, shortened: as §1
# [14] = molecular target: Neu5Ac(a2-3)Gal(b1-4)[Fuc(a1-3)]GlcNAc(b1-6)[Neu5Ac(a2-3)Gal(b1-3)]GalNAc
# Procedure, shortened: as §1
# [15] = molecular target: Neu5Ac(a2-3)[Neu5Ac(a2-6)]GalNAc
# Procedure, shortened: as §1
# [16] = molecular target: Neu5Ac(a2-6)Gal(b1-4)GlcNAc(b1-2)Man(a1-3)Man(b1-4)GlcNAc(b1-4)GlcNAc
# Procedure, shortened: as §1
# [17] = molecular target: Neu5Ac(a2-6)Gal(b1-4)GlcNAc(b1-2)Man(a1-3)[Man(a1-6)]Man(b1-4)GlcNAc(b1-4)GlcNAc
# Procedure, shortened: as §1
# [18] = molecular target: Neu5Ac(a2-6)Gal(b1-4)GlcNAc(b1-2)Man(a1-3)[Neu5Ac(a2-3)Gal(b1-4)GlcNAc(b1-2)Man(a1-6)]Man(b1-4)GlcNAc(b1-4)GlcNAc
# Procedure, shortened: as §1
# [19] = molecular target: Neu5Ac(a2-6)Gal(b1-4)GlcNAc(b1-2)Man(a1-3)[Neu5Ac(a2-6)Gal(b1-4)GlcNAc(b1-2)Man(a1-6)]Man(b1-4)GlcNAc(b1-4)[Fuc(a1-6)]GlcNAc
# Procedure, shortened: as §1
# [20] = molecular target: Neu5Ac(a2-6)Gal(b1-4)GlcNAc(b1-2)Man(a1-6)[Gal(b1-4)GlcNAc(b1-2)Man(a1-3)]Man(b1-4)GlcNAc(b1-4)GlcNAc
# Procedure, shortened: as §1
# [21] = molecular target: Neu5Ac(a2-6)Gal(b1-4)GlcNAc(b1-2)[Neu5Ac(a2-6)Gal(b1-4)GlcNAc(b1-4)]Man(a1-3)[GlcNAc(b1-4)][Neu5Ac(a2-6)Gal(b1-4)GlcNAc(b1-2)[Neu5Ac(a2-6)Gal(b1-4)GlcNAc(b1-6)]Man(a1-6)]Man(b1-4)GlcNAc(b1-4)GlcNAc
# Procedure, shortened: as §1
# [22] = molecular target: Neu5Ac(a2-6)Gal(b1-4)GlcNAc(b1-6)[Gal(b1-3)GlcNAc(b1-3)]Gal(b1-4)Glc
# Procedure, shortened: as §1
binder,measurement,setting,value
B1,glycan array binding signal (z-score),[1],-0.305
same,glycan array binding signal (z-score),Gal6S(b1-3)GlcNAc,-0.328
same,glycan array binding signal (z-score),[2],1.47
same,glycan array binding signal (z-score),[3],-0.281
same,glycan array binding signal (z-score),[4],3.67
same,glycan array binding signal (z-score),[5],-0.232
same,glycan array binding signal (z-score),[6],-0.178
same,glycan array binding signal (z-score),[7],3.51
same,glycan array binding signal (z-score),[8],1.92
same,glycan array binding signal (z-score),[9],-0.222
same,glycan array binding signal (z-score),GlcNAc(b1-6)GalNAc,-0.19
same,glycan array binding signal (z-score),[10],-0.48
same,glycan array binding signal (z-score),[11],4.41
same,glycan array binding signal (z-score),[12],-0.017
same,glycan array binding signal (z-score),[13],-0.155
same,glycan array binding signal (z-score),[14],-0.025
same,glycan array binding signal (z-score),[15],-0.245
same,glycan array binding signal (z-score),[16],-0.132
same,glycan array binding signal (z-score),[17],12.3
same,glycan array binding signal (z-score),[18],3.39
same,glycan array binding signal (z-score),[19],3.57
same,glycan array binding signal (z-score),[20],3.52
same,glycan array binding signal (z-score),[21],-0.425
same,glycan array binding signal (z-score),[22],-0.398
